Many of the other results were omitted from the sample, so hits are more common in it than they were.
CHX counter = affects cycloheximide protein synthesis inhibition readout, counter-screen. cell reporter, cycloheximide protein synthesis inhibition counterscreen. max response, %. actives 12% (n = 300,000). AID 2314; in the data active means max response mostly above about 13%, no sharp cut-off; inactive means mostly below about 14%; further: read at 38.3 µM for the half of the compounds with a filed dose
Tb PYK inh = blocks Trypanosoma brucei pyruvate kinase | Q57TT1 | TbPYK enzyme, Kinase-Glo Plus ATP luminescence, 45 min | Potency, µM (highest dose often 76.8 µM), hits mostly inhibitors | actives 0.12% (n = 410,000) | AID 624173; further: nearly all actives have a fitted effect of over 50% in size
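Luminescence from Kinase-Glo Plus, added after a 45-minute room-temperature reaction, served as the end-point read-out. The enzyme and substrate were preincubated with compound before ADP (130 uM final) initiated turnover. Concentration-effect curves came from normalized qHTS data.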
Giardia FBPA inh = blocks Giardia fructose-bisphosphate aldolase activity. Potency, µM (highest dose often 59.6 µM), actives largely listed as inhibitors. actives 0.71% (n = 290,000). purified Giardia FBPA. AID 2451. A8B2U2; further: nearly all actives have a fitted effect of over 55% in size
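40 nM FBPA preincubated 10 min at RT with compound (up to 57.5 uM final), then substrate plus GAPDH/TPI/NAD/arsenate coupling and diaphorase/resazurin added. Fluorescence read after 20 min at RT, 525/598 nm.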
LmPK inhibitor = blocks Leishmania mexicana pyruvate kinase activity | Q27686 | Potency, µM (doses to about 57.5 µM), usual class: inhibitors | actives 0.37% (n = 290,000) | purified LmPK, Kinase-Glo ATP luminescence, 1 h
Target sequence (Q27686 whole entry, looked up): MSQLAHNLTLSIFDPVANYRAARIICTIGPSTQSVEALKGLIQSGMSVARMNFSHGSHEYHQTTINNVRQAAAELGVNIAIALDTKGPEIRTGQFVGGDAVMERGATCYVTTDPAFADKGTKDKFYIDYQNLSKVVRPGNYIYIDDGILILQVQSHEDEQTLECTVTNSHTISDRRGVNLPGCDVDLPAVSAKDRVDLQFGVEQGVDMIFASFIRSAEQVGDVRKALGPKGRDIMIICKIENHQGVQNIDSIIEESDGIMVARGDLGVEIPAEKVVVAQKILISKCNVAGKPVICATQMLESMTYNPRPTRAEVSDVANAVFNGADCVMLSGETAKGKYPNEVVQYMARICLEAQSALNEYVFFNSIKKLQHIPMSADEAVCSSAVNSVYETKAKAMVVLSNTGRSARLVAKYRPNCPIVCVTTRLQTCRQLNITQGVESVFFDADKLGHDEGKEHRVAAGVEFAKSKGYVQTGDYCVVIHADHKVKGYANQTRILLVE
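Purified LmPK (0.1 nM) with 0.5 mM PEP and 0.1 mM ADP in imidazole buffer pH 7.2 with MgCl2/KCl, 1 h at room temperature. ATP formed was read by luciferase luminescence and normalized to no-enzyme and uninhibited controls.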
Shiga inhibitor = Shiga toxin inhibition; Vero cells, Shiga toxin protein synthesis inhibition reporter; inhibition, % at 38.7 µM; actives 9.2% (n = 290,000); AID 2315; in the data active means inhibition mostly above about 28%, no sharp cut-off; inactive means mostly below about 43%
RE007 growth inh = less growth of the S. pombe RE007 Vpr strain | S. pombe RE007 Vpr strain, BacTiter-Glo ATP luminescence, 24 h | Potency, µM (highest dose often 92.2 µM), hits mostly inhibitors | actives 0.21% (n = 360,000) | AID 651644; active means well fitted falling curve with a large enough effect; further: nearly all actives have a fitted effect of over 50% in size
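Fission yeast strain RE007, carrying one chromosomally integrated HIV-1 vpr copy, was seeded at OD 0.01 in PMG+AL medium with 23 nL pinned compound. After 24 h at 30 °C and 99% humidity, viability was read by BacTiter-Glo luminescence.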
Hits are given with their value; – = inactive; ? = inconclusive; · = no result shown. Unless noted, the call rests on the fitted dose curve; in most records, active means well fitted curve in the direction sought with a large enough effect; inconclusive means small, poorly fitted or top-dose-only effect, or another doubt; inactive means no such curve, though single readings can be large; an effect the other way counts as inactive or inconclusive.

SMILES | CHX counter | Tb PYK inh | Giardia FBPA inh | LmPK inhibitor | Shiga inhibitor | RE007 growth inh
Cc1ccc2cc3c(N)c(C(=O)Nc4c(C)[nH]c(=O)[nH]c4=O)sc3nc2c1 | – | – | – | – | – | –
Cc1c(O)nc2sc3ccccc3n2c1=O | – | · | – | – | – | ·
O=C(NCc1ccc(F)cc1)c1cc(C2CCCCN2C(=O)CCc2ccccc2)on1 (stereo not drawn) | · | – | · | · | · | –
COc1cccc(OC)c1C(=O)NC1C(=O)N2C1SC(C)(C)C2C(=O)O (stereo not drawn) | · | – | – | · | · | ·
COc1ccc(-c2cn(Cc3ccc(C)cc3)nn2)cc1 | 55 | – | – | – | 79 | –
CC(C)c1nc2ccc(NC(=O)C3CCCCC3)cc2[nH]1 | – | – | – | – | – | –
Cc1cccc(/C=C\c2nc3ccccc3c(=O)[nH]2)c1 | 70.2 | – | – | – | 93.3 | –
O=C(O)c1ccc(/C=N/Nc2nc3ccccc3[nH]2)cc1 | 16.1 | – | – | – | – | –
O=C(/C=C/c1ccccc1)Nc1scc(-c2ccccc2)c1C(=O)O | 29.6 | – | ? | – | 58.5 | –

Screens deposited in PubChem by National Center for Advancing Translational Sciences (NCATS).
